The panel holds about 79,000 compounds, 15% with a hit somewhere; the sample as a whole holds those more often. Calls of active or inactive are those of the source. No stated cut-off is given here; in the data, active means growth inhibition above about 70%; inactive means the rest.
Legend:
[1] = NCI Yeast Anticancer Drug Screen. Data for the rad50 strain (AID 155);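 further: 0% = growth of vehicle-only cultures of the same strain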; conditions: S. cerevisiae rad50 strain growth inhibition, active compounds read high
Summary of the method: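 DNA repair mutant yeast, compound exposure, growth read-out; inhibition is taken relative to vehicle.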

[2] = NCI Yeast Anticancer Drug Screen. Data for the mec2-1 strain (AID 157); conditions: S. cerevisiae mec2-1 strain, active compounds read high
Summary of the method: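 Strain: mec2-1 (DNA repair/cell cycle alteration). Compound exposure, then growth measured; inhibition expressed relative to vehicle.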

[3] = NCI Yeast Anticancer Drug Screen. Data for the sgs1 mgt1 strain (AID 161);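 further: 0% = growth of cultures given vehicle only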; conditions: S. cerevisiae sgs1 mgt1 strain, active compounds read high
Summary of the method: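 Read-out: growth inhibition vs vehicle controls. Cells: mutant yeast strain deficient in DNA damage repair.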

[4] = NCI Yeast Anticancer Drug Screen. Data for the cln2 rad14 strain (AID 165);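 further: 0% = growth equal to vehicle treated cultures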; conditions: S. cerevisiae cln2 rad14 strain, active compounds read high
Summary of the method: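 Compounds are applied to the cln2 rad14 yeast strain, and growth is then compared with that of vehicle-treated cultures to give inhibition.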

[5] = NCI Yeast Anticancer Drug Screen. Data for the bub3 strain (AID 167); conditions: S. cerevisiae bub3 mutant strain, active compounds read high
Summary of the method: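 In this screen, a yeast mutant lacking normal mitotic checkpoint function is challenged with compound. Relative growth versus vehicle gives the inhibition value.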

[6] = NCI Yeast Anticancer Drug Screen. Data for the mlh1 rad18 strain (AID 175); conditions: S. cerevisiae mlh1 rad18 strain growth inhibition, active compounds read high
Summary of the method: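 Read-out is yeast growth inhibition, calculated against vehicle-only controls. The compound was applied to a strain engineered with DNA damage repair alterations.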

[7] = at 5.0 µM (retest, dose inferred, filed as 0.5)
[8] = at 50.0 µM (retest, dose inferred, filed as 5.0)

Measured: growth inhibition

COC(=O)c1nc(Cl)nc(Cl)c1N
active: [1]; [8] 95% | [1]; at 50.0 µM 96.7% | [2]; [8] 95% | [2]; at 50.0 µM 97.3% | [3]; [8] 92% | [3]; at 50.0 µM 98.2% | [4]; [8] 92% | [4]; at 50.0 µM 96% | [5]; [8] 95% | [5]; at 50.0 µM 97.8% | [6]; [8] 96% | [6]; at 50.0 µM 98.2%
inactive: [1]; [7] 8% | [2]; [7] 14% | [3]; [7] 11% | [4]; [7] -3% | [5]; [7] 7% | [6]; [7] 11%

COC(=O)CCC(=O)NCCc1ccc2c([nH]c3ccccc32)c1C
inactive: [1]; [7] 12% | [1]; [8] 5% | [1]; at 50.0 µM 55.6% | [2]; [7] 5% | [2]; [8] -1% | [2]; at 50.0 µM 59.7% | [3]; [7] 4% | [3]; [8] 11% | [4]; [7] 5% | [4]; [8] -7% | [5]; [7] 5% | [5]; [8] 4% | [5]; at 50.0 µM 63.5% | [6]; [7] 3% | [6]; [8] -2%
active: [3]; at 50.0 µM 71.2% | [4]; at 50.0 µM 93% | [6]; at 50.0 µM 91%

O=S(=O)(CC(Br)Br)c1ccccc1
inactive: [1]; [7] 13% | [2]; [7] 18% | [3]; [7] 3% | [3]; at 50.0 µM 41% | [4]; [7] 7% | [5]; [7] 34% | [6]; [7] 11% | [6]; at 50.0 µM 30.9%
active: [1]; [8] 99% | [1]; at 50.0 µM 99.5% | [2]; [8] 100% | [2]; at 50.0 µM 98.5% | [3]; [8] 99% | [4]; [8] 99% | [4]; at 50.0 µM 74.8% | [5]; [8] 99% | [5]; at 50.0 µM 99.5% | [6]; [8] 99%

COc1ccc2c3c(ccc2c1)NC(C(=O)O)CC3 (stereo not given)
active: [1]; [8] 82% | [3]; [8] 83% | [5]; [8] 82% | [6]; [8] 87%
inactive: [1]; [7] 0% | [1]; at 50.0 µM 60.5% | [2]; [7] -11% | [2]; [8] 56% | [2]; at 50.0 µM -15.8% | [3]; [7] -2% | [3]; at 50.0 µM 36% | [4]; [7] -17% | [4]; [8] 41% | [4]; at 50.0 µM 21.3% | [5]; [7] -6% | [5]; at 50.0 µM 52% | [6]; [7] 3% | [6]; at 50.0 µM 61.1%

Cc1ccc(S(=O)(=O)C(Br)CC(=O)c2ccccc2)cc1 (stereo not given)
active: [1]; [8] 96% | [1]; at 50.0 µM 99% | [2]; [8] 97% | [2]; at 50.0 µM 99.8% | [3]; [8] 97% | [3]; at 50.0 µM 99.7% | [4]; [7] 90% | [4]; [8] 96% | [4]; at 50.0 µM 99.5% | [5]; [8] 97% | [5]; at 50.0 µM 99.7% | [6]; [8] 97% | [6]; at 50.0 µM 99.3%
inactive: [1]; [7] 64% | [2]; [7] 67% | [3]; [7] 67% | [5]; [7] 59% | [6]; [7] 63%

COc1ccc(C(=O)Cc2ccc(Cl)cc2)cc1OC
inactive: [1]; [7] -12% | [1]; [8] -1% | [1]; at 50.0 µM 6.3% | [2]; [7] -7% | [2]; [8] -13% | [2]; at 50.0 µM 2.65% | [3]; [7] -14% | [3]; [8] -17% | [3]; at 50.0 µM 10.5% | [4]; [7] 9% | [4]; [8] -3% | [4]; at 50.0 µM -4.45% | [5]; [7] -1% | [5]; [8] -1% | [5]; at 50.0 µM 3.55% | [6]; [7] -17% | [6]; [8] -22% | [6]; at 50.0 µM 16.6%

ClCC1CSC2(CCCCC2)O1 (stereo not given)
inactive: [1]; [7] 16% | [1]; [8] 3% | [1]; at 50.0 µM 21.5% | [2]; [7] 10% | [2]; [8] -16% | [2]; at 50.0 µM 20.9% | [3]; [7] 7% | [3]; [8] -8% | [3]; at 50.0 µM 27.1% | [4]; [7] 15% | [4]; [8] 32% | [4]; at 50.0 µM 13.7% | [5]; [7] -13% | [5]; [8] -9% | [5]; at 50.0 µM 31.6% | [6]; [7] -17% | [6]; [8] -23% | [6]; at 50.0 µM 27.5%

Cc1ccccc1C[n+]1ccccc1Br
inactive: [1]; [7] 11% | [2]; [7] 9% | [2]; at 50.0 µM 60.6% | [3]; [7] 12% | [3]; at 50.0 µM 64.6% | [4]; [7] -4% | [4]; at 50.0 µM 32% | [5]; [7] -12% | [5]; at 50.0 µM 59.6% | [6]; [7] 15% | [6]; at 50.0 µM 54.4%
active: [1]; [8] 87% | [1]; at 50.0 µM 94.3% | [2]; [8] 79% | [3]; [8] 78% | [4]; [8] 74% | [5]; [8] 77% | [6]; [8] 90%

COc1ccc(-c2nc3c(C(=O)NCCN(C)C)cccc3c3ccccc23)cc1
active: [1]; at 50.0 µM 70.5% | [6]; at 50.0 µM 89.5%
inactive: [1]; [7] 14% | [1]; [8] 42% | [2]; [7] 17% | [2]; [8] 9% | [2]; at 50.0 µM 56% | [3]; [7] -12% | [3]; [8] 55% | [3]; at 50.0 µM 13.9% | [4]; [7] 3% | [4]; [8] 37% | [4]; at 50.0 µM 0.85% | [5]; [7] 8% | [5]; [8] 54% | [5]; at 50.0 µM -15.3% | [6]; [7] 10% | [6]; [8] 37%

Oc1ccc(C23CC4CC(CC(C4)C2)C3)cc1
inactive: [1]; [7] -148% | [1]; [8] -135% | [1]; at 50.0 µM 38.1% | [2]; [7] -50% | [2]; [8] -38% | [2]; at 50.0 µM -1.75% | [3]; [7] -56% | [3]; [8] -46% | [3]; at 50.0 µM 2.8% | [4]; [7] -56% | [4]; [8] -25% | [4]; at 50.0 µM 32.8% | [5]; [7] -69% | [5]; [8] -66% | [5]; at 50.0 µM -26.4% | [6]; [7] -114% | [6]; [8] -91% | [6]; at 50.0 µM 2.1%

Source: PubChem BioAssay (NCI)
